This is an account of results in PubChem BioAssay.

For part of these data: Potency and affinity values are given separately. The source made the active and inactive calls.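 How the source made its calls, unless noted: active means hit in primary screen, with calcium signal over 5 SD above buffer well mean in both duplicates; inactive means the rest.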

Test [1] has as its system TRPC4 beta (transient receptor potential cation channel C4), mouse. Description: activators of mouse TRPC4 channel, confirmation, cell-based, Fluo4 calcium, HEK293 TRPC4beta/mu-opioid, duplicates, 10 µM (AID 2426;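 active means fluorescence ratio normalized to control raised more than 50% in primary screen plus both repeat runs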;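 on activation: percent rise of integrated ratio over buffer wells lacking compound which define 0%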). The settings on record: Fluo4 calcium fluorescence, at 10 µM; hits give high values.
The subject of test [2] is transient receptor potential cation channel C4 beta (TRPC4), mouse. Description: activators of mouse TRPC4 channel, confirmation, cell-based, second round, Fluo4, HEK293 TRPC4beta/mu-opioid, 1 µM (AID 2461;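 active means primary screen active and over 50% activation in each of two duplicate runs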;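 on activation: 0% = wells without test compound as baseline of integrated fluorescence ratio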). The settings on record: Fluo4 calcium fluorescence, at 1 µM; hits give high values.
Test [3] has as its system TRPC4 (transient receptor potential cation channel C4 beta), mouse. Put plainly: positive allosteric modulators of mouse TRPC4, confirmation, cell-based, second round, Fluo-4, HEK293 TRPC4beta/mu-opioid, 1 µM (AID 2554;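 active means primary screen hit whose fluorescence ratio, in both repeats, exceeds the weak agonist control mean by 3 SD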). Particulars: DAMGO EC20, Fluo-4 calcium flux, at 1 µM; hits give high values.
Test [4] deals with TRPC4 beta (transient receptor potential cation channel C4), mouse. Put plainly: positive allosteric modulators of mouse TRPC4, confirmation, cell-based, Fluo-4, HEK293 TRPC4beta/mu-opioid (AID 2555;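 active means primary screen hit whose calcium fluorescence ratio, in both repeats, exceeds the weak agonist control mean by 3 SD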). Particulars: DAMGO EC20, Fluo-4 calcium flux, at 10 µM; hits give high values.
Test [5] concerns the target Short transient receptor potential channel 4 (Mus musculus) (UniProt Q9QUQ5). Put plainly: inhibitors of mouse TRPC4 channel, confirmation, cell-based, Fluo4, HEK293 TRPC4beta/mu-opioid (AID 2636;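 active means calcium signal cut by more than 3 SD below the full-agonist control yet still positive, in both repeats and the earlier primary screen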). The settings on record: DAMGO, Fluo4 calcium flux, at 10 µM; hits give high values. (In general: Calcium flux is commonly read through the fluorescence of an indicator in the cells.)

For test [6] the target is unchanged. Put plainly: inhibitors of mouse TRPC4 channel, confirmation, cell-based, second round, Fluo4, HEK293 TRPC4beta/mu-opioid, 1 µM (AID 2637;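 active means calcium signal ratio cut to more than 3 SD under the fully stimulated control mean yet still positive, in both repeats and the primary screen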). Particulars: Fluo4 calcium flux, DAMGO, at 1 µM; hits give high values.
The target is the same in test [7]. Put plainly: TRPC4 positive allosteric modulators, dose response, cell-based, HEK293 TRPC4/mu-opioid, Fluo-4 calcium, EC20 DAMGO (AID 434941;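 active means earlier screen potentiator hit that boosts the TRPC4 ion channel at some dose, with a dose response; inactive means no potentiation, no dose response, or not a prior hit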;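 further: calcium entry triggered by an EC20 dose of DAMGO at the co-expressed mu-opioid receptor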).
The target is the same in test [8]. Description: mouse TRPC4 channel inhibitors, dose response, cell-based, HEK293 TRPC4/mu-opioid, Fluo-4 calcium (AID 434942;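 active means primary screen inhibitor hit that blocks the TRPC4 channel at some tested dose, yielding a dose curve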).
Test [9] concerns the target Short transient receptor potential channel 6 (Mus musculus) (UniProt Q61143). Put plainly: inhibition of mouse TRPC6 channel, confirmation, selectivity assay for TRPC4 inhibitor project, cell-based, HEK293, membrane potential dye, duplicate (AID 434948;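 active means active in primary screen and both duplicates, each dropping signal beyond three positive-control SD with fluorescence still positive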). Particulars: HEK293 TRPC6, membrane potential dye fluorescence, at 10 µM, stimulated with maximal-effect acetylcholine; hits give high values.

For test [10] the target is unchanged. Put plainly: activation of mouse TRPC6 channel, confirmation, selectivity assay for TRPC4 activator project, cell-based, HEK293, membrane potential dye, duplicate (AID 434950;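 active means membrane potential signal rise above negative control mean plus 3 SD in both duplicates, also active in the earlier TRPC4 screen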;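 on activation: 0% = buffer only wells and 100% = acetylcholine maximal-effect wells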). The settings on record: HEK293 TRPC6, membrane potential fluorescence, at 10 µM; hits give high values.
Test [11] shares this target. Put plainly: TRPC6 potentiation by TRPC4 potentiator hits, confirmation, selectivity assay for TRPC4 potentiator project, HEK293 cells, membrane potential dye, duplicate (AID 434952;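 active means compound raising the membrane signal above positive-control mean plus 3 SD in both repeats, and a primary screen hit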). Particulars: HEK293 TRPC6, membrane potential dye fluorescence, at 10 µM, maximal acetylcholine added after compound; hits give high values.
Test [12] deals with Short transient receptor potential channel 4 (Mus musculus) (UniProt Q9QUQ5). Put plainly: calcium flux activators in TRPC4/5HT1a cells, counter-screen for TRPC4 activator project, cell-based, second counter screen, HEK293 TRPC4/5HT1a, Fluo-4 (AID 434977;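 active means calcium signal rise above buffer-control mean plus 5 SD in both duplicates, and also a hit in the primary screen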;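 on activation: plate controls were assay buffer for no effect and maximal serotonin response for full effect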). The settings on record: Fluo-4 calcium flux, at 10 µM; hits give high values.
Test [13] is described as follows: calcium flux inhibitors in TRPC4/5HT1a cells, confirmation, counter-screen for TRPC4 inhibitor project, cell-based, second counter screen, HEK293 TRPC4/5HT1a, Fluo-4 (AID 434978;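 active means primary screen active whose calcium signal fell more than 3 SD beyond the full-serotonin control mean in both duplicate plates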;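 on outcome: serotonin given first at submaximal then at maximal dose after compound preincubation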). The settings on record: Fluo-4 calcium flux, at 10 µM, serotonin added to trigger calcium flux; hits give high values.
In test [14] the test system is TRPC4 (mouse), co-expressed with 5HT1a in HEK293. Put plainly: calcium flux potentiators in TRPC4/5HT1a cells, confirmation, counter-screen for TRPC4 potentiator project, cell-based, second counter screen, HEK293 TRPC4/5HT1a, Fluo-4 (AID 434979;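 active means signal rise over 3 SD above mean of control wells given weak agonist, in both repeats and first screen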). The settings on record: Fluo-4 calcium flux, at 10 µM, serotonin added at its EC20 dose; hits give high values.
Test [15] in a line: calcium flux activation in mu-opioid HEK293 cells, confirmation, counter-screen for TRPC4 activator project, cell-based, HEK293 mu-opioid receptor line (AID 449723).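 Further: counter screen cells carry the mu-opioid receptor alone and lack TRPC4.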 The settings on record: Fluo-4 calcium fluorescence, at 10 µM; hits give high values.
A short description of test [16]: calcium flux enhancement in mu-opioid HEK293 cells, confirmation, counter-screen for TRPC4 allosteric potentiator project, cell-based, HEK293 mu-opioid receptor line (AID 449724;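 active means calcium signal rise more than 3 SD above the low-dose agonist control mean, in both duplicate plates and the primary screen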;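 further: HEK293 cells carrying mu-opioid receptor only with no TRPC4 channel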). Particulars: Fluo-4 calcium flux, at 10 µM, compound added before EC20 DAMGO stimulus; hits give high values.
Test [17] in a line: thallium flux activation in parental CHO cells, counter-screen for KCNQ1 potentiator project (AID 493006;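 active means duplicate-averaged activation above buffer control mean plus 5 SD of those controls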;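 on activation: fluorescence ratio of max minus min over baseline after K+ and Tl+ depolarization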). The settings on record: parental CHO-K1 cells, FluxOR thallium flux, at 10 µM; hits give high values. In general terms: Counterscreens check selectivity or assay interference.
The target in test [18] is Potassium voltage-gated channel subfamily KQT member 1 (Homo sapiens) (UniProt P51787). Put plainly: KCNQ1 potassium channel potentiators, confirmation, FluxOR thallium flux, CHO cells, duplicates (AID 493007;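 active means potentiation averaged over duplicate wells exceeding buffer-only control mean by more than 3 SD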;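 on outcome: cells depolarized by a potassium plus thallium sulfate stimulus after compound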;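 on potentiation: 0% = buffer-only wells and 100% = R-L3 activator control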). Particulars: KCNQ1 cell line, FluxOR thallium flux fluorescence, at 10 µM; hits give high values, % of reference activator effect, buffer zero.
Test [19] concerns the target Potassium voltage-gated channel subfamily KQT member 2 (Rattus norvegicus) (UniProt O88943). Description: rat KCNQ2 channel potentiation, selectivity assay for KCNQ1 potentiator project, KCNQ2-CHO-K1 cells (AID 493009;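 active means mean duplicate potentiation above the buffer control mean plus 5 SD of buffer wells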;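 further: assay conditions were tuned for KCNQ1 rather than KCNQ2 modulators; signal is max minus min fluorescence divided by baseline after thallium stimulus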). Particulars: FluxOR thallium flux fluorescence, at 10 µM; hits give high values, scaled: buffer 0, activator control 100.
For test [20], the target named is Potassium voltage-gated channel subfamily KQT member 1 (Homo sapiens) (UniProt P51787). Put plainly: KCNQ1 channel current potentiators, confirmation, orthogonal assay for KCNQ1 potentiator project, IonWorks patch clamp, KCNQ1-CHO cells (AID 493184;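 active means current rise at least 3 SD above the untreated control mean in each of two repeat wells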). Particulars: automated patch clamp current, at 10 µM; hits give high values. Background: Patch clamp records ionic current or voltage across a cell membrane.

Potassium voltage-gated channel subfamily KQT member 1 (Homo sapiens), sequence (P51787 whole entry, looked up): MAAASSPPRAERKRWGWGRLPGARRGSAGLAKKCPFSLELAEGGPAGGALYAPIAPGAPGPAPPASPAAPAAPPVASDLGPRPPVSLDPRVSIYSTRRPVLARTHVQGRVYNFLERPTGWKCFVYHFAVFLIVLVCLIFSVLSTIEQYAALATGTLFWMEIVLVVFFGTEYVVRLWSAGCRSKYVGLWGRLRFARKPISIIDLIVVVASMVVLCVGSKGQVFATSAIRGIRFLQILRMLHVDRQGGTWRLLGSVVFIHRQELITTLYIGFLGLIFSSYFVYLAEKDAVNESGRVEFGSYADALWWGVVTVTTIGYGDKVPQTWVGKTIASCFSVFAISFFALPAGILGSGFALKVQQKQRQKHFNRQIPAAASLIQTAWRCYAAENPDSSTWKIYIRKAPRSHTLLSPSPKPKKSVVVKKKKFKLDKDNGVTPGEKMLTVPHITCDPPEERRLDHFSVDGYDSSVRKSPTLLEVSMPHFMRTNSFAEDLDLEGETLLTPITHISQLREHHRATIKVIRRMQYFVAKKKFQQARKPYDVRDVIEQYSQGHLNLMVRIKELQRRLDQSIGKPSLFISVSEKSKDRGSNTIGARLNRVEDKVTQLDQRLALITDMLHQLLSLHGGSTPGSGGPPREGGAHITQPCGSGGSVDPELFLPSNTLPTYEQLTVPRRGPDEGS
Short transient receptor potential channel 4 (Mus musculus), sequence (Q9QUQ5 whole entry, looked up): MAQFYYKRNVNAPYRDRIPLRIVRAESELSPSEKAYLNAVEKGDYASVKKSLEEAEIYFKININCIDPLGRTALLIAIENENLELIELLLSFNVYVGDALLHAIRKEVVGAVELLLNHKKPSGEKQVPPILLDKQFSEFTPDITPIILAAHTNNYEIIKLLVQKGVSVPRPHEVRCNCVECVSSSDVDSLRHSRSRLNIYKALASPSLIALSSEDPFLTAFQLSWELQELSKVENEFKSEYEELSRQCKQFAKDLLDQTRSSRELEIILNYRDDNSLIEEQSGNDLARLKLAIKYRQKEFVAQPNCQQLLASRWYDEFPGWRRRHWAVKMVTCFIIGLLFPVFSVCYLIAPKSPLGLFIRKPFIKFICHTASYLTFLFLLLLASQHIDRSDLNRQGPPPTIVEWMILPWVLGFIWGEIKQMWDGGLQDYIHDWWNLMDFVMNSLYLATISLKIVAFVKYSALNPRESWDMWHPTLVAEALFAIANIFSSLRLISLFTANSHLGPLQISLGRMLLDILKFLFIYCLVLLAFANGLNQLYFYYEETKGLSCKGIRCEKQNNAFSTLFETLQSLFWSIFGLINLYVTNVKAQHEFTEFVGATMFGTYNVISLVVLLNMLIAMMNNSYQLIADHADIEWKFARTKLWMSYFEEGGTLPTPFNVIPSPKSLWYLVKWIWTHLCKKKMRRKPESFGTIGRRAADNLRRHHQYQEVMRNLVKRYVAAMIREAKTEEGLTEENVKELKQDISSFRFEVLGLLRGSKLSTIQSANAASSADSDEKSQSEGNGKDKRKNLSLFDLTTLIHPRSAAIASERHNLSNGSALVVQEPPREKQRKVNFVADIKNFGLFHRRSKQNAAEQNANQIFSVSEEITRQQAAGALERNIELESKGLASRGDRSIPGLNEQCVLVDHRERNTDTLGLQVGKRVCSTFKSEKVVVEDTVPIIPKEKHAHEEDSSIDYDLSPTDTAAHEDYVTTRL
Short transient receptor potential channel 6 (Mus musculus), sequence (Q61143 whole entry, looked up): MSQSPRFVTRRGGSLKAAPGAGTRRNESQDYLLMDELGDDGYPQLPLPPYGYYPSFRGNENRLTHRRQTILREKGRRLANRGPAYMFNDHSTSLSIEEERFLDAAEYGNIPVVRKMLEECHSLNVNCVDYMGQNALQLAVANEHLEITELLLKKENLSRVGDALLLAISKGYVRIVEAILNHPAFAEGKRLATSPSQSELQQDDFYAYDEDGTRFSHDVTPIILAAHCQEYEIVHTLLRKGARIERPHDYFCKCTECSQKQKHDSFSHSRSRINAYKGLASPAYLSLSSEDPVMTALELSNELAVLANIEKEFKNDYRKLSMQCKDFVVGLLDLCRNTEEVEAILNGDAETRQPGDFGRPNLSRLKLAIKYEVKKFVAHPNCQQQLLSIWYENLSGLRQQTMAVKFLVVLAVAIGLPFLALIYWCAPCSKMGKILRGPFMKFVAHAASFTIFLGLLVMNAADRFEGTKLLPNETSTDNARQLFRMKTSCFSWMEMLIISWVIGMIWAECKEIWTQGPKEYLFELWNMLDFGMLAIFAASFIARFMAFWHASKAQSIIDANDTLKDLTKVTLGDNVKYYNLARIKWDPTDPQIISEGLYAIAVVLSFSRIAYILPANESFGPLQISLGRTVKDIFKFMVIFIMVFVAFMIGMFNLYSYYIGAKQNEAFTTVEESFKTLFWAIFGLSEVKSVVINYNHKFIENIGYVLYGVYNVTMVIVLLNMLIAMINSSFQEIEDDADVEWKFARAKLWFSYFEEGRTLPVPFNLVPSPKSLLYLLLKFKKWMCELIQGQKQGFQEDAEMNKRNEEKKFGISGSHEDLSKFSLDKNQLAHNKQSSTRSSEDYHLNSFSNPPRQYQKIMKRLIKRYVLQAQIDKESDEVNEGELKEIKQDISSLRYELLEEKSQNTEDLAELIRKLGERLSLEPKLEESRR
Potassium voltage-gated channel subfamily KQT member 2 (Rattus norvegicus), sequence (O88943 whole entry, looked up): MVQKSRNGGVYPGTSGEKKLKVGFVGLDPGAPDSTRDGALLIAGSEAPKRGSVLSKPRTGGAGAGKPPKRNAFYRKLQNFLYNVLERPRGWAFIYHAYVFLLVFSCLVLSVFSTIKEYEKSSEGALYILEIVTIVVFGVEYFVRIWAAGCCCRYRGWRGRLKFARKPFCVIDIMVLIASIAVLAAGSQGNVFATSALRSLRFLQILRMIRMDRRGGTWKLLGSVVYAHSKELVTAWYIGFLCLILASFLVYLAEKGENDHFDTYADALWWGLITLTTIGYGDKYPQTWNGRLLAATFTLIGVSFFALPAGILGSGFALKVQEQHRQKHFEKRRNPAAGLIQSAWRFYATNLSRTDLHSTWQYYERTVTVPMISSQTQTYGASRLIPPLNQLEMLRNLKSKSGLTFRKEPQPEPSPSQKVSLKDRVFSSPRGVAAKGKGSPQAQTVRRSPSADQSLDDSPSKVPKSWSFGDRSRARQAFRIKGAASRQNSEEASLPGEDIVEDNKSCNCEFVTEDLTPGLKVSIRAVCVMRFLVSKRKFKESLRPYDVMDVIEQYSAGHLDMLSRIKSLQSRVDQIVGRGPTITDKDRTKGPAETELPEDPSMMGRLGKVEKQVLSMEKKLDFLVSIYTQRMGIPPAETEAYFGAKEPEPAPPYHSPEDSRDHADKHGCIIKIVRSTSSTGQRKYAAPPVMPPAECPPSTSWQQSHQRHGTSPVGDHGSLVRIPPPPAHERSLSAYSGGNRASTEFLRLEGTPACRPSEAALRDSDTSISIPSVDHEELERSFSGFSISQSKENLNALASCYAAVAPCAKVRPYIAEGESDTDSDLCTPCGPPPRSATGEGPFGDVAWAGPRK

`COc1cc(OC)cc(C(=O)N[C@H](C(=O)OCC(=O)NC(C)c2ccccc2)C(C)C)c1` (some centres not stated): the activation in [1] is 118% (active); in [10], 36% (active); in test [12], 85.2% (active); in test [15], 45.3% (active). Besides, the result in test [2], in [3], in test [4], in test [5], in test [6] and in test [7] was inactive. The outcome in [8], in [9], in test [11], in [13], in [14] and in test [16] was inactive. For the same compound, the outcome in test [17], in test [18], in test [19] and in test [20] was inactive.
In the case of `COc1ccc(-c2nc(CN3CCC(C(=O)NC4CCCC4)CC3)c(C)o2)cc1OC`, the activation in test [1] is 152% (active); in test [2], 70% (active); in test [10] it was 57% (active). Also, the outcome in test [3], in test [4], in [5], in test [6], in test [7] and in test [8] was inactive. For the same compound, the outcome in test [9], in [11], in [12], in test [13], in [14] and in [15] was inactive. In test [16], the outcome was inactive.
In the case of `COc1ccccc1C(=O)NNC(=S)NC(=O)c1sc2ccccc2c1Cl`, the outcome in test [1], in test [2], in [3], in test [4], in test [5] and in test [6] was inactive. In addition, the result in [7], in [8], in test [9], in [11], in test [14] and in test [15] was inactive. The outcome in test [16] and in [20] was inactive. Besides, the results for the activation in test [10], in test [12] and in [17] were 30.5% (active), 14.7% (active) and 278% (active), respectively. Besides, the inhibition in [13] is 38.3% (active). Further, the potentiation in test [18] is 150% (active); in [19] it was 287% (active).
As to `CCOC(=O)C1=NN(C(=O)c2ccc(C)cc2)C(O)(c2ccc(Cl)cc2)C1` (configuration not stated), the activation in test [1] is 98% (active); in test [10] it was 217% (active); in [12] it was 66.4% (active); in test [15] it was 37.9% (active); in test [17], 630% (active). In addition, the result in [2], in test [3], in test [4], in test [5], in test [6] and in test [7] was inactive. For the same compound, the outcome in [8], in [9], in test [11], in test [13], in [14] and in test [16] was inactive. Besides, the outcome in [20] was inactive. Besides, the potentiation in test [18] is 336% (active); in test [19] it was 655% (active).
With `O=c1c2cc(Br)ccc2nc(-c2cccc(C(F)(F)F)c2)n1O`, the activation in test [1] is 449% (active); in [12] it was 111% (active); in test [15] it was 60.8% (active); in [17], 808% (active). Besides, the outcome in test [2], in test [3], in test [4], in test [5], in test [6] and in [7] was inactive. Moreover, the outcome in test [8], in test [9], in test [10], in [11], in test [13] and in test [14] was inactive. Besides, the result in [16] and in [20] was inactive. Also, the potentiation in test [18] is 372% (active); in test [19], 766% (active).
`COC(=O)C1=NN(C(=O)c2cccc(Br)c2)C(O)(c2ccc(Cl)cc2)C1` (configuration not stated): the activation in test [1] was 121% (active); in test [12], 98.1% (active); in test [17] it was 575% (active). Besides, the result in [2], in [3], in [4], in [5], in [6] and in test [7] was inactive. For the same compound, the result in test [8], in test [9], in [10], in [11], in [13] and in test [14] was inactive. The result in test [15], in test [16] and in test [20] was inactive. In addition, the potentiation in [18] is 318% (active); in test [19], 745% (active).
For the compound `NCCSc1c(-c2ccc(Cl)cc2)[nH]c2ccccc12`, the activation is 116% (active) in test [1], 8.63% (active) in [12] and 19.5% (active) in [15]. Besides, the outcome in [2], in test [3], in test [4], in [5], in test [6] and in test [7] was inactive. Further, the outcome in test [8], in test [9], in [10], in [11], in [13] and in test [14] was inactive. Moreover, the outcome in test [16] was inactive.

Broadly, the inhibition is the share of the control response that was lost under treatment.
